From PubChem BioAssay AID1159580 (chemical genetic matrix, 2015)
Where “and” joins values, the source holds several entries; their conditions need not be identical. Equal entries are not always repeated. About 2,000 (36%) of roughly 5,500 compounds were called active. Another 18% or so got no clear call; they are omitted. Rule as the data show it: active = normalized growth mostly below about 0.91 (no sharp cut-off); inconclusive = no clear call, values can overlap the other calls; inactive = mostly above about 0.92. The list shows a part of the results.

Test: chemical genetic growth profiling, strain panel (AID 1159580);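 also: tested at 20 µM; growth read once vehicle control cultures reached saturation at 30 °C; 1 = growth at the plate median or of vehicle wells; lower values mean less growth of the strain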
Conditions: growth OD

Measured: normalized growth

COc1ccccc1N1CCN(CCCNc2cc(=O)n(C)c(=O)n2C)CC1
inactive: S. cerevisiae deletion strains, locus YJR043C, strain POL32, active compounds read low 1.01 | S. cerevisiae deletion strains, locus YJR075W, strain HOC1, active compounds read low 0.991 | S. cerevisiae deletion strains, locus YKL009W, strain mrt4, active compounds read low 0.976 | S. cerevisiae deletion strains, locus YKL068W, active compounds read low 0.978 | S. cerevisiae deletion strains, locus YKL085W, strain MDH1 (second series), active compounds read low 0.985 | S. cerevisiae deletion strains, locus YKL085W, strain MDH1, active compounds read low 0.985 | S. cerevisiae deletion strains, locus YKL160W, strain elf1, active compounds read low 0.995 | S. cerevisiae deletion strains, locus YKL190W, strain CNB1, active compounds read low 0.986 | S. cerevisiae deletion strains, locus YKR001C, strain vps1, active compounds read low 0.982 | S. cerevisiae deletion strains, locus YKR026C, strain gcn3, active compounds read low 1.02 | S. cerevisiae deletion strains, locus YKR091W, strain srl3, active compounds read low 1.01 | S. cerevisiae deletion strains, locus YLL001W, strain dnm1, active compounds read low 1.02 | S. cerevisiae deletion strains, locus YLL026W, active compounds read low 1.01 | S. cerevisiae deletion strains, locus YLL041C, strain sdh2, active compounds read low 1.01 | S. cerevisiae deletion strains, locus YLR027C, strain aat2, active compounds read low 1.01 | S. cerevisiae deletion strains, locus YLR039C, strain RIC1, active compounds read low 0.937 | S. cerevisiae deletion strains, locus YLR058C, strain SHM2, active compounds read low 0.974 | S. cerevisiae deletion strains, locus YLR102C, strain apc9, active compounds read low 0.988 | S. cerevisiae deletion strains, locus YLR221C, strain rsa3, active compounds read low 1.01 | S. cerevisiae deletion strains, locus YLR258W, strain gsy2, active compounds read low 1.02 | S. cerevisiae deletion strains, locus YLR262C, strain YPT6 (second series), active compounds read low 1.03 | S. cerevisiae deletion strains, locus YLR262C, strain YPT6, active compounds read low 0.857 | S. cerevisiae deletion strains, locus YLR268W, strain sec22, active compounds read low 0.982 | S. cerevisiae deletion strains, locus YLR320W, strain mms22, active compounds read low 1.02 | S. cerevisiae deletion strains, locus YLR330W, strain CHS5, active compounds read low 0.982 | S. cerevisiae deletion strains, locus YLR342W, strain FKS1 (second series), active compounds read low 1.03 | S. cerevisiae deletion strains, locus YLR342W, strain FKS1, active compounds read low 1.01 | S. cerevisiae deletion strains, locus YLR357W, strain rsc2, active compounds read low 1.03 | S. cerevisiae deletion strains, locus YLR370C, strain arc18, active compounds read low 1.03 | S. cerevisiae deletion strains, locus YLR371W, strain rom2, active compounds read low 1 | S. cerevisiae deletion strains, locus YLR384C, strain iki3, active compounds read low 1.02 | S. cerevisiae deletion strains, locus YLR418C, strain cdc73, active compounds read low 0.97 | S. cerevisiae deletion strains, locus YML016C, strain PPZ1, active compounds read low 0.983 | S. cerevisiae deletion strains, locus YML032C, strain rad52, active compounds read low 1.01 | S. cerevisiae deletion strains, locus YML120C, strain ndi1, active compounds read low 1 | S. cerevisiae deletion strains, locus YML124C, strain tub3, active compounds read low 0.997 | S. cerevisiae deletion strains, locus YMR058W, strain fet3, active compounds read low 1.01 | S. cerevisiae deletion strains, locus YMR078C, strain ctf18, active compounds read low 0.981 | S. cerevisiae deletion strains, locus YMR125W, strain sto1, active compounds read low 1.01 | S. cerevisiae deletion strains, locus YMR129W, active compounds read low 1.02 | S. cerevisiae deletion strains, locus YMR205C, strain PFK2, active compounds read low 1.01 | S. cerevisiae deletion strains, locus YMR223W, strain ubp8, active compounds read low 1 | S. cerevisiae deletion strains, locus YMR231W, strain pep5, active compounds read low 1.02 | S. cerevisiae deletion strains, locus YMR263W, strain SAP30, active compounds read low 0.975 | S. cerevisiae deletion strains, locus YMR307W, strain GAS1, active compounds read low 0.969 and 1.01 | S. cerevisiae deletion strains, locus YNL067W, strain RPL9B, active compounds read low 0.977 | S. cerevisiae deletion strains, locus YNL071W, strain lat1, active compounds read low 1.02 | S. cerevisiae deletion strains, locus YNL128W, strain TEP1, active compounds read low 0.983 and 1.01 | S. cerevisiae deletion strains, locus YNL153C, strain GIM3, active compounds read low 0.977 | S. cerevisiae deletion strains, locus YNL175C, strain NOP13, active compounds read low 1 | S. cerevisiae deletion strains, locus YNL197C, strain WHI3, active compounds read low 1 | S. cerevisiae deletion strains, locus YNL209W, strain ssb2, active compounds read low 1.01 | S. cerevisiae deletion strains, locus YNL224C, strain SQS1, active compounds read low 1 | S. cerevisiae deletion strains, locus YNL233W, strain BNI4, active compounds read low 0.986 | S. cerevisiae deletion strains, locus YNL248C, strain rpa49, active compounds read low 1 | S. cerevisiae deletion strains, locus YNL250W, strain rad50, active compounds read low 0.983 | S. cerevisiae deletion strains, locus YNL271C, strain bni1, active compounds read low 0.992 | S. cerevisiae deletion strains, locus YNL298W, strain CLA4, active compounds read low 0.982 | S. cerevisiae deletion strains, locus YNL307C, strain MCK1, active compounds read low 1.01 | S. cerevisiae deletion strains, locus YNL322C, strain KRE1 (second series), active compounds read low 1.01 | S. cerevisiae deletion strains, locus YNL322C, strain KRE1, active compounds read low 0.977 and 1.02 | S. cerevisiae deletion strains, locus YNR049C, strain mso1, active compounds read low 1.02 | S. cerevisiae deletion strains, locus YNR052C, strain pop2, active compounds read low 0.997 | S. cerevisiae deletion strains, locus YOL006C, strain TOP1, active compounds read low 0.959 | S. cerevisiae deletion strains, locus YOL012C, strain htz1 0.738 | S. cerevisiae deletion strains, locus YOL147C, strain pex11, active compounds read low 0.992 | S. cerevisiae deletion strains, locus YOR001W, strain rrp6, active compounds read low 1.02 | S. cerevisiae deletion strains, locus YOR061W, strain CKA2, active compounds read low 0.963 | S. cerevisiae deletion strains, locus YOR069W, strain VPS5, active compounds read low 0.995 | S. cerevisiae deletion strains, locus YOR070C, strain gyp1, active compounds read low 1.01 | S. cerevisiae deletion strains, locus YOR080W, strain dia2, active compounds read low 1.01 | S. cerevisiae deletion strains, locus YOR083W, strain WHI5 (second series), active compounds read low 0.992 | S. cerevisiae deletion strains, locus YOR083W, strain WHI5, active compounds read low 0.989 | S. cerevisiae deletion strains, locus YOR106W, strain vam3, active compounds read low 1.01 | S. cerevisiae deletion strains, locus YOR136W, strain idh2, active compounds read low 0.997 | S. cerevisiae deletion strains, locus YOR144C, strain elg1, active compounds read low 0.996 | S. cerevisiae deletion strains, locus YOR184W, strain ser1, active compounds read low 1 | S. cerevisiae deletion strains, locus YOR265W, strain rbl2, active compounds read low 1.01 | S. cerevisiae deletion strains, locus YOR270C, strain vph1, active compounds read low 1.03 | S. cerevisiae deletion strains, locus YOR290C, strain snf2, active compounds read low 1 | S. cerevisiae deletion strains, locus YOR316C, strain cot1, active compounds read low 0.988 | S. cerevisiae deletion strains, locus YPL051W, strain arl3, active compounds read low 1.01 | S. cerevisiae deletion strains, locus YPL055C, strain LGE1, active compounds read low 0.965 | S. cerevisiae deletion strains, locus YPL078C, strain atp4, active compounds read low 1.03 | S. cerevisiae deletion strains, locus YPL106C, strain sse1, active compounds read low 1.01 | S. cerevisiae deletion strains, locus YPL240C, strain hsp82, active compounds read low 1.03 | S. cerevisiae deletion strains, locus YPL241C, strain CIN2, active compounds read low 1 and 0.997 | S. cerevisiae deletion strains, locus YPR119W, strain clb2, active compounds read low 0.999 | S. cerevisiae deletion strains, locus YPR141C, strain kar3, active compounds read low 0.967 | S. cerevisiae deletion strains, locus YPR163C, strain tif3, active compounds read low 1 | S. cerevisiae deletion strains, locus YPR167C, strain met16, active compounds read low 0.984 | S. cerevisiae deletion strains, strain wtn01, active compounds read low 0.991 | S. cerevisiae strains, strain wild type, active compounds read low 0.997
